# Rows were chosen to be rich in hits. Some 1.6% of all compounds tested hit in one or more screens of this group.
# KCNQ2 block: blocks the rat KCNQ2 potassium channel; AID 2156; hit rate 1.1% among 310,000; B-score at 10 µM; CHO-K1 KCNQ2, FluxOR thallium flux, 20 min; active compounds read low;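 active = fluorescence ratio B-score at most minus 3 library SDs, with starting brightness B-score within 2 library SDs, cut at about -5.5 in these data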
# Target sequence (O88943 whole entry, looked up): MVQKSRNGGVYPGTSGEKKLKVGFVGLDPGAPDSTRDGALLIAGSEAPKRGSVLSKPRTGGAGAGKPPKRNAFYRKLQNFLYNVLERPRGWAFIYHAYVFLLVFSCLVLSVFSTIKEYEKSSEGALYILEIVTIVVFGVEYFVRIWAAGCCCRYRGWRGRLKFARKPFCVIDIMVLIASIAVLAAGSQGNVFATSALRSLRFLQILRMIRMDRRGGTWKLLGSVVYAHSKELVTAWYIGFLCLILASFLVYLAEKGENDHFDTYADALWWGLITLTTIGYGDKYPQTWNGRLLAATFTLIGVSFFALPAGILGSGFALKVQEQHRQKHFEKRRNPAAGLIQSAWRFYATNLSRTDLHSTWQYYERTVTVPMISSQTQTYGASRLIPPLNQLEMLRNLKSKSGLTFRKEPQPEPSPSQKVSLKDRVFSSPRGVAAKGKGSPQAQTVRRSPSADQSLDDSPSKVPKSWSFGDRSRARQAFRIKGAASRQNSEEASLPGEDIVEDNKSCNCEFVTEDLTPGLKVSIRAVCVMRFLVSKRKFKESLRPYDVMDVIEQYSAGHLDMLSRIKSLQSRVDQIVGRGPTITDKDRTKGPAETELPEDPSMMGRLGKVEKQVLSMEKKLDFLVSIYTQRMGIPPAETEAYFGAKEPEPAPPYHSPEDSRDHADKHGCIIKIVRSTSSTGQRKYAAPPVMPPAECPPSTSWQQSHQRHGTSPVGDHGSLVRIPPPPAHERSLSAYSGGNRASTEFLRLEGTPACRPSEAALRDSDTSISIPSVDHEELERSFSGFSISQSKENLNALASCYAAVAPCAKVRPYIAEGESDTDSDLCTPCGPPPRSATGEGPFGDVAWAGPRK
# KCNQ2 enhance: potentiators of rat KCNQ2 potassium channel; hit rate 0.54% among 310,000; B-score at 10 µM; CHO-K1 KCNQ2, FluxOR thallium flux fluorescence; active compounds read high; O88943;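 active = fluorescence ratio B-score at least 3 SD of library B-scores, with initial fluorescence B-score within 3 of them, cut at about 5.3 in these data; same plate scores as AID 2156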;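 note: B-score of peak minus minimum over baseline fluorescence ratio after K+ and Tl+ stimulus; positive B-score means potentiation of KCNQ2 with more thallium influx and brighter signal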
# Numbers stand for hits; . = inactive; / = not tested or not shown.
SMILES,KCNQ2 block,KCNQ2 enhance
COc1ccc(CCNC(=O)C/C(C)=N/NC(=O)C(c2ccccc2)c2ccccc2)cc1OC,.,.
CC1CCC(C(C)C)C(OC(=O)C2=C3c4ccccc4S(=O)(=O)N3CC2)C1 (configuration not stated),-6.12,.
COc1cc(C(=O)N=c2sc3c(C)ccc(OC)c3n2C)cc(OC)c1OC,.,/
O=C(NC1(O)C(=O)c2ccccc2C1=O)c1ccc(C(F)(F)F)cc1,.,/
N#CC1=C(N)NC(SCC(=O)c2ccc(Cl)cc2)=C(C#N)C12CCCC2,.,/
CCC(CO)n1c(SCc2cc(=O)oc3cc(C)ccc23)nc2ccccc2c1=O (configuration not stated),-7.7,.
CCc1ccc(Sc2cc(C(=O)NCCN3CCOCC3)c3ccccc3n2)cc1,-5.65,.
O=C(CC1CCCC1)N1CCCC(Nc2ccc(F)cc2)C1 (configuration not stated),.,.
Oc1ccc(/C=N/Nc2nc(N3CCCCCC3)nc(N3CCCCCC3)n2)c(O)c1,.,/
CN1CCN(S(=O)(=O)c2ccc(NC(=O)c3cccs3)cc2)CC1,.,.
COc1ccc(NC(=O)C(CC(C)C)NC(=O)c2ccccc2C)cn1 (configuration not stated),-7.69,.
O=C(CN1C(=O)C2CC=CCC2C1=O)NCC(=O)Nc1ccc(F)c(F)c1F (configuration not stated),.,.
CCN1CCCC1CNC(=O)c1ccc2c(c1)NC(=O)/C(=C\c1ccc(C)cc1)S2 (configuration not stated),-7.56,.
Cc1cc(C)c2nc(-c3cccnc3)cc(C(=O)NC(C)c3cnn(C)c3C)c2c1 (configuration not stated),-7.96,.
CCc1ccc(/C=C2/C(=O)N(C)C(=S)N2CC(=O)OC)s1,-6,.
CC1=C(C)C(=O)C(CCCCC#CCCCC#CCO)=C(C)C1=O,-6.83,.
CCOC(=O)c1cnc2c(c(C)nn2C)c1Oc1ccccc1F,.,/
O=C(COC(=O)C1(c2ccc(Cl)cc2)CCCC1)N1CCc2ccccc21,-7.26,.
O=C(Nc1ccc(F)cc1)c1cnc(-c2ccccc2)nc1-c1ccccc1,.,/
C=CCN(c1cccc(C(F)(F)F)c1)S(=O)(=O)c1cccc(C(=O)OCC(=O)NC)c1,.,.
COc1ccc(CNCC(O)(c2ccc(Cl)cc2)c2ccc(Cl)cc2)cc1OC,.,/
Cc1[nH]n(-c2ccccc2)c(=O)c1/C=N/NC(=O)c1ccc(O)cc1O,.,/
NS(=O)(=O)c1ccc(NC(=O)c2ccc3c(c2)CCCC3)cc1,.,/
O=C(Nc1ccccc1)c1ccccc1CSc1ccccc1,.,.
O=c1nc2ccccc2c2n1CC(CN1CCN(Cc3ccccc3)CC1)N2 (configuration not stated),.,/
SMILES,KCNQ2 block,KCNQ2 enhance
Cc1c(Cl)ccc2c(C(=O)Nc3cc(C(C)(C)C)on3)cc(-c3ccccn3)nc12,-5.9,.
CCc1nn(C(CC)C(=O)NCCCc2ccccc2)c(=O)c2cc3occc3n12 (configuration not stated),.,/
N[C@@H](Cc1cc(I)c(Oc2ccc(O)c(I)c2)c(I)c1)C(=O)O,.,.
COc1ccc(CNc2cc(C)ccn2)cc1,.,.
O=C(/C=C/c1ccccc1)N1CCN(c2ccc([N+](=O)[O-])c(N3CCOCC3)c2)CC1,-6.38,.
Cc1cc(NC(=O)CSc2nnc(CNC(=O)c3ccc(C(C)(C)C)cc3)o2)no1,-6.43,.
O=c1c2cc(-c3ccccc3)sc2ncn1/N=C/c1ccco1,-5.91,.
Cc1ccn2c(NC(=O)C(C)(C)Oc3ccc(Cl)cc3)c(-c3cccs3)nc2c1,-6.4,.
Cc1cnc(C(=O)Nc2ccccc2-n2cccc2)cn1,.,.
Cc1ccc(Cn2c(SCC(=O)Nc3cc(C)on3)nc3ccccc3c2=O)cc1,.,/
CN(C1CCCCC1)S(=O)(=O)c1ccc(NC(=S)NC(=O)c2cccs2)cc1,.,/
CCOC(=O)/C(=C\C=C\N1CCOCC1)C(C)=O,.,.
COCCN=C1N[C@@H](c2ccccc2)C(C(=O)OC)=C(C)N1Cc1ccccc1,.,/
Cc1cc(C)n(CC(=O)N/N=C/c2cc([N+](=O)[O-])ccc2O)n1,.,.
Cc1ccc2c(c1)-c1ncc(C(=O)c3cc(Br)ccc3O)cc1CO2,-7.4,.
Cc1ccc(NC(=O)N(Cc2ccco2)C(C)c2ccco2)cc1C (configuration not stated),-5.9,.
O=C(Nc1cccnc1)c1cc(-c2ccccc2)on1,.,.
Cc1ccc(S(=O)(=O)NCC(=O)N(CC(=O)NCc2ccco2)Cc2ccc(F)cc2)cc1,.,/
CC(=O)N1CCN(c2ccccc2NC(=O)COc2ccccc2C)CC1,.,/
COc1ccc(CN(C)C(=O)c2ccc(COc3ccccc3)cc2)c(OC)c1,.,/
COc1ccc(C(CCNCc2ccccc2)c2ccc(F)cc2)cc1 (configuration not stated),.,/
COC(=O)CCC(=O)NC(=S)Nc1ccc(S(=O)(=O)Nc2cc(OC)nc(OC)n2)cc1,-6.38,.
O=C(Nc1ccccc1N1CCCC1)c1ccc(Cl)cc1Cl,.,/
c1ccc(Nc2nc(NCC3CCCO3)c3ccccc3n2)cc1 (configuration not stated),.,/
COCCn1c(SCC(=O)Nc2ccccc2F)nnc1-c1ccoc1C,.,/
SMILES,KCNQ2 block,KCNQ2 enhance
CCOC(=O)c1ccc(N2C(=O)c3n[nH]c(C)c3C2c2ccccc2)cc1 (configuration not stated),.,.
CC(=O)c1ccc(NC(=O)COC(=O)c2ccccc2Nc2ccccc2)cc1,.,/
COC(=O)c1sccc1NC(=O)C1CC2CCC1C2 (configuration not stated),.,.
CCN(C(=O)/C=C/c1ccc2c(c1)OCO2)c1ccccc1,-6,.
CC(C)SCCCOc1ccc(C(C)(C)C)cc1,-5.8,.
CCOC(=O)N/N=C\c1ccc([N+](=O)[O-])o1,.,/
Cc1ccc(N2C(=O)N(CC(=O)Nc3ccccc3C)C(=O)C2C)cc1 (configuration not stated),.,/
N=C1c2ccccc2CN1NC(=O)CC12CC3CC(CC(C3)C1)C2,.,18
Cc1cc(C)n(CCNC(=O)CC2C(=O)NCCN2Cc2ccccc2C(F)(F)F)n1 (configuration not stated),.,/
Cc1ccc(-n2c(=S)[nH]c3sc4c(c3c2=O)CCc2ccccc2-4)cc1,.,/
COC(=O)C1CCCN1C(=O)COc1ccc(Cl)cc1Br (configuration not stated),.,14.8
COC(=O)CSc1nnc(CNc2ccc(Cl)cc2)n1-c1ccccc1,-5.8,.
CCN1CCSc2ccc(C(=O)NCc3ccccc3C)cc21,.,/
CN1CCN(S(=O)(=O)c2cccc(C(=O)Nc3cc(C(F)(F)F)ccc3N3CCCC3)c2)CC1,.,/
Cc1ccc(CCNC(=O)C2CCN(S(=O)(=O)c3ccc4c(c3)oc(=O)n4C)CC2)cc1,.,/
CCN1CCN(c2c(/C=C3\SC(=S)N(Cc4ccco4)C3=O)c(C)c(C#N)c(=O)n2C)CC1,-7.74,.
Cc1ccc(C(=O)O/N=C(\N)c2ccc(Br)cc2)cc1C,.,.
COc1ccccc1-n1c(SCc2cc(=O)oc3cc(O)ccc23)nc2ccccc2c1=O,.,/
Cc1cccc(CN2CCC(C(=O)Nc3cccc(-c4cscn4)c3)CC2)n1,.,/
CCOC(=O)c1ccc(COc2nc3ccccc3nc2-c2ccccc2NC(C)=O)o1,.,.
COc1cc(CN2CCN(c3ccccc3F)CC2)cc(OC)c1O,.,.
Cc1cc(Nc2ccccc2)n(-c2cccc(Cl)c2)n1,-6,.
O=C(Nc1ccccc1)C1=C[C@H](c2csc3ccccc23)C[C@H](OCc2ccc(CO)cc2)O1,-5.7,.
N#CC1(P(=O)(c2ccccc2)c2ccccc2)CCCC1,.,.
CC(Oc1cccc(F)c1)C(=O)/C=C\N(C)C (configuration not stated),.,/
OCCC1CN(Cc2cnc(-c3ccccc3)s2)CCN1Cc1ccccc1 (configuration not stated),.,.
CN(C)c1ccc(C(c2ccc(N(C)C)cc2)c2ccc([N+](=O)[O-])cc2)cc1,-6.6,.

# Source: PubChem BioAssay
